Measured values published in PubChem BioAssay AID1845227 (National Center for Advancing Translational Sciences (NCATS), 2023).
Records with an inconclusive call do not appear. Values without a mark were called inactive. Activity calls are given as the source filed them. The call rests on the fitted dose curve; in most records, active means well fitted inhibition curve with a large enough effect; inconclusive means small, poorly fitted or top-dose-only effect; inactive means no such curve, though single readings can be large or run the other way.

Each molecule was assayed against Luciferin 4-monooxygenase (Photinus pyralis) (UniProt P08659) (assay: Confirmatory firefly luciferase (FLuc) qHTS assay for identification of artifact compounds). Conditions: purified FLuc enzyme, luminescence, 5 min; series mostly up to 38.9 µM; activity change, negative = inhibition: at the top concentration.
Text: PI: Alexander Tropsha Ph.D. UNC Eshelman School of Pharmacy University of North Carolina, Chapel Hill, North Carolina Hits from high-throughput screening (HTS) of chemical libraries are often false positives due to their interference with the assay detection technology. In response to this problem, we generated the largest publicly available library of chemical liabilities and developed a free webtool to predict HTS artifacts, both of which are described herein. More specifically, we generated, curated, and integrated HTS datasets for thiol reactivity, redox activity, and luciferase (firefly and nano) activity. Using these curated datasets, we developed and validated several Quantitative Structure-Interference Relationship (QSIR) models to predict nuisance behavior. […] These models were employed for virtual profiling of the National Center for Advancing Translational Science's (NCATS) in-house library, and 256 compounds for each assay were selected for the experimental validation of nuisance behavior. The BA for these external predictions ranged from 58 to 78% for compounds within the applicability domains of the models. […] The models developed in this study, along with aggregation models previously developed by our group (SCAM Detective) were implemented in "Liability Predictor," an online tool which may be used as part of chemical library design or for triaging HTS hits. Both the models and the curated datasets are publicly available at https://liability.mml.unc.edu/.
PROTOCOL TABLE SEQUENCE No. (e.g., 1, 2, 3, etc.); […] (e.g., Cells, Incubation, Reagent, etc.); VALUE; DESCRIPTION. 1; Reagent; 3 uL; Luciferase substrate mixture. 2; Compounds and control; 16 nL; Kalypsis pin tool (Wako USA) equipped with a 1536-well pin head. 3; Incubation; 15 min. 4; Reagent; 1 uL; Luciferase enzyme. 5; Incubation; 5 min. 6; Detection; Luminescence, ViewLux microplate reader. NOTES (numbers refer to Sequence numbers above) 1. 3 uL of luciferase substrate mixture containing D-luciferin and ATP (final concentrations of 10 uM and 10 uM, respectively) in assay buffer (10 mM Mg-acetate, 0.01% Tween-20, 0.05% bovine serum albumin, 50 mM Tris acetate, pH 7.6) was dispensed into all wells of a 1536-well assay plate (solid-bottom white plate; Greiner Bio One, Monroe, NC). 2. A Wako Pin-tool (Wako Automation, Richmond, VA) was used to transfer 16 nL of compounds (consisting of 7-plates in qHTS format, final concentration range 18.3 nM to 114 uM) or control PTC124 (final concentration range 1.22 nM to 40 uM). 3. 15 min. incubation at room temperature protected from light. 4. 1 uL of luciferase enzyme (final concentration 10 nM, Photinus pyralis luciferase) or buffer was dispensed for a final assay volume of 4 uL. 5. Plates were centrifuged (121xg, 15 seconds) and incubated for 5 minutes. 6. Samples were read for luminescence on a ViewLux CCD imager (PerkinElmer). Data were normalized to no-enzyme (0% activity) and no-inhibitor (DMSO; 100%) controls and the resulting percent inhibition data were fitted to a 4-parameter Hill equation using NCATS in-house software.
Potency means the concentration at half of the fitted maximal effect.

First: COC(=O)[C@]1(C)CC[C@@]2(C)CC[C@@]3(C)C4=CC=C5C(=CC(=O)C(O)=C5C)[C@@]4(C)CC[C@@]3(C)C2C1 (stereo not given in full)
Second: C[C@@]12CCC(OS(=O)(=O)O)C[C@@H]1CCC1C2CC[C@]2(C)C(=O)CCC12 (stereo not given in full)
The “activity change, negative = inhibition” value of the first is lower: -15.8% for the first, 11.6% for the second.

Going from `CC(=O)OCC(=O)[C@H]1CC[C@H]2[C@@H]3CC[C@H]4C[C@H](O)CC[C@]4(C)[C@H]3C(=O)C[C@]12C` to `CN(C)[C@@H]1C(=O)C(C(N)=O)=C(O)[C@@]2(O)C(=O)C3=C(O)c4c(O)ccc(Cl)c4[C@@](C)(O)[C@H]3C[C@@H]12`, the “activity change, negative = inhibition” value falls from 4.2% [at 13.1 µM] to -8.7% [at 13.1 µM].

With `O=C(O)c1cc[c]([Hg][S]c2ncnc3nc[nH]c23)cc1` the Potency was 12.2 µM (active).
